Residue numbers refer to the chain shown, from its start. Over roughly 24,000 sequences, “enrichment r” has its median near 0.99; the highest 2% begin near 3.7. The sample holds the highest values, similar sequences and a random draw of the others, so the mix is not that of the screen.
T1: UNK ZnF1-3 (human, UniProt Q9C0B0 31-174)
T1 sequence: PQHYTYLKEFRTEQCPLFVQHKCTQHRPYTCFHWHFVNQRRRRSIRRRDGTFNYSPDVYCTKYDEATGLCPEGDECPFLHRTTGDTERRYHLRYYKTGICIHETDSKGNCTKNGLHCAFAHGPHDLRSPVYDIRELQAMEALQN

B1: chr7:140404665:140404666:+_ENSG00000090266_ENST00000247866|hu_hu|hu_hu_hu_mus_False|18_38 (ssRNA)
RNA: GGGAGUUCUACAGUCCGACGAUCUGCUCCUACUCGUCCAGAGAGUUUACAGUGUCAGUCCUCGUCAUCAGGAGGGAUUCCCAGUUCUUCAUCUGUCCACUGGGAAGGAUCUGGAUACGGAAAGUGACCCAGCACAGCAUCCGACAACAGAGGAUUGAGCAUCA
B2: chr6:89793807:89793808:+_ENSG00000146278_ENST00000336032|hu_mus|FALSE|FALSE (ssRNA)
RNA: GGGAGUUCUACAGUCCGACGAUCACUUCCCAUCCAGUGACUCGGAGGCUUUGGGAGGACACUAGGGGAAGGUGGGUCACUGAACUUUGCUCCGGCGUAAUUUUCCUUUUGGCUCACUUCUGUUAGAAAUGCUGAUUUCUUCAACAACAGAGGAUUGAGCAUCA
B3: chr9:104153060:104153061:-_ENSG00000136897_ENST00000374865|hu_mus|FALSE|FALSE (ssRNA)
RNA: GGGAGUUCUACAGUCCGACGAUCAUGAGAUUCCAAGCGACUCUGGAGAUCACUGGGCGGUGUGUAUGCUCGGCUUCGUAAGGGUGGACACACCAAAACAGGUUCUUUUUUCACUUCUUCCACUGUCUCUGCCACAACUGGCUCCAACAGAGGAUUGAGCAUCA
B4: chr19:37005844:37005845:-_ENSG00000254004_ENST00000523638|hu_mus|FALSE|FALSE (ssRNA)
RNA: GGGAGUUCUACAGUCCGACGAUCGGGAGUUUUCUUAGAUUCACUGGGUCUCUCUUCGGUAUGUUGUUUCUGAUGAGAAAGGAAGUUUCCUCUCUGGCUGAAGGCCUUCCCACAUUCCCCACACUUGUAGGACUCCCUCCUUGGCAACAGAGGAUUGAGCAUCA
B5: 118238769_118243032_844_CDS_ENSMUSG00000005102_ENSMUST00000005233|mouse|control|control (ssRNA)
RNA: GGGAGUUCUACAGUCCGACGAUCAGAGAAAUGGAGGAUGUCACACGAGCCAGGAGAGGGUUCACCACUACACACAGAAUACUGACGUUCUCGCCUGGACCUUCCUGAGGAGUAUGUCCGGGCUUUACCAUUUCCUACAAAGUCCAACAGAGGAUUGAGCAUCA
B6: chr12:72179577:72179578:+_ENSG00000080371_ENST00000261263|hu_mus|motif|central (ssRNA)
RNA: GGGAGUUCUACAGUCCGACGAUCGUUUAGCACUUAAGGUCUCUGCAGUGUUAUAAACGUAAUUGAAAAUACUGUUAAUUCGGUAACUCCAUUGGUAAAAUGAUGUGACUUGGAAUAUGGCAGUCUUCAUGUUGAGGGCAAUGACAACAGAGGAUUGAGCAUCA
B7: chr16:11966626:11966627:-_ENSG00000103342_ENST00000563468|hu_hu|FALSE|FALSE (ssRNA)
RNA: GGGAGUUCUACAGUCCGACGAUCUUGUAACAUGUGCACACACACUCGCACACUCAGAAUGAUCUGCCUGGGGGAAAAAUACUAAAUAUGCCUAAGGGGAAAAUGAAAAAUAAAAAAAUUCCUGUAGGUUUUCAUUAUUGUAGGCAACAGAGGAUUGAGCAUCA
B8: chr1:150192712:150192713:-_ENSG00000143401_ENST00000314136|hu_hu|motif|central (ssRNA)
RNA: GGGAGUUCUACAGUCCGACGAUCGCACCAUACUACACCUGUGUAAAAGUGAUCAUGUUUUAAUUAUGGGCUAAAAAUGACGGAUACAGUAAGCUUGAAUUUAAAAAAUUAAGUCUAAAUAAAUUGCUAGGGAAUUCCACAAUGCAACAGAGGAUUGAGCAUCA
B9: chr16:94690093:94690094:+_ENSMUSG00000040785_ENSMUST00000117648|mus_hu|mus_mus_mus_hu_True|18_68 (ssRNA)
RNA: GGGAGUUCUACAGUCCGACGAUCGGGCUGGGAUGACGGACACACAGCCUCGAUUCCAGGGGGAAAAAAAAAUAGCCGAUACUAAUUAAAAAGUGUUAAUGAUUUUUGAAAAUCAGAUGUAGAUUAAAAAAGAUGAAAAGCAAACAACAGAGGAUUGAGCAUCA
B10: chr1:150192712:150192713:-_ENSG00000143401_ENST00000314136|hu_hu|FALSE|FALSE (ssRNA)
RNA: B8 RNA with G81U, G82A
B11: chr4:25749455:25749456:-_ENSG00000091490_ENST00000264868|hu_hu|hu_hu_hu_mus_False|8_68 (ssRNA)
RNA: GGGAGUUCUACAGUCCGACGAUCGCACUAUGACCUCUAGAAAAAUCCACAGGGGGAAAAAAUGUAAACCAAUUUACAAUGUUAUCGCCUUCCCUGUGUGUGGAGUGUUUGUCUCAAGGCUCCUUCUUGCCUUAUAAUUUGGGACAACAGAGGAUUGAGCAUCA
B12: chr4:144460044:144460045:+_ENSG00000153147_ENST00000283131|hu_mus|hu_hu_hu_mus_False|18_68 (ssRNA)
RNA: GGGAGUUCUACAGUCCGACGAUCACGGUCCAUAGCCUGAAGAUCAACUUGCGGAUUCCAAUCUGAGUCAUACAAAAUGACUACAUCAGCAGUUGCAAGAUUGAUGCCCAGACCACCAGCACGCGUGCUUAGCAUAAAUACAAACAACAGAGGAUUGAGCAUCA

Molecular target: T1, UNK ZnF1-3
Assay: nsRBNS (natural sequence RNA bind-n-seq); RBNS binding buffer (assumed for nsRBNS): 25 mM Tris pH 7.5, 150 mM KCl, 3 mM MgCl2, 0.01% Triton X-100, 500 ug/ml BSA, 20 U/ml SUPERase-In, 4 C; UNK is unkempt and MSI1 is Musashi-1; names of the RNAs are library labels; protein concentration not given here; high values mean tight binding

First: B1
Second: B2
The binding signal of the first is higher: 1.45 enrichment R for the first, 0.744 enrichment R for the second.

First: B3
Second: B4
The binding signal of the first is lower: 0.821 enrichment R for the first, 0.845 enrichment R for the second.

First: B5
Second: B6
The binding signal of the first is higher: 1.63 enrichment R for the first, 0.946 enrichment R for the second.

Compared with B7, B8 is higher in binding signal: 3.28 enrichment R for the first, 5.11 enrichment R for the second.

Compared with B9, B10 is higher in binding signal: 3.66 enrichment R for the first, 5.25 enrichment R for the second.

First: B11
Second: B12
The binding signal of the first is lower: 0.719 enrichment R for the first, 1.01 enrichment R for the second.

Reference: paper PMC12136788
